Assay results taken from PubChem BioAssay (Tox21).
Records with an inconclusive call do not appear. The source made the active and inactive calls. Unless noted, calls come from the whole dose curve.

What was measured:
[1] = Nuclear factor erythroid 2-related factor 2/antioxidant responsive element (Nrf2/ARE) small molecule agonists: luciferase reporter gene qHTS assay in human keratinocytes (AID 1919969); note: nearly all actives have a fitted effect of over 35% in size; note: potency is the fitted concentration of half-maximal effect
[2] = target: Gonadotropin-releasing hormone receptor (Homo sapiens) (UniProt P30968); test: Human gonadotropin-releasing hormone receptor (GnRHR) small molecule agonists, calcium flux assay in GnRHR-HEK293 cells (AID 1920063); note: nearly all actives have a fitted effect of over 35% in size
Sequence of Gonadotropin-releasing hormone receptor (Homo sapiens) (P30968 whole entry, looked up): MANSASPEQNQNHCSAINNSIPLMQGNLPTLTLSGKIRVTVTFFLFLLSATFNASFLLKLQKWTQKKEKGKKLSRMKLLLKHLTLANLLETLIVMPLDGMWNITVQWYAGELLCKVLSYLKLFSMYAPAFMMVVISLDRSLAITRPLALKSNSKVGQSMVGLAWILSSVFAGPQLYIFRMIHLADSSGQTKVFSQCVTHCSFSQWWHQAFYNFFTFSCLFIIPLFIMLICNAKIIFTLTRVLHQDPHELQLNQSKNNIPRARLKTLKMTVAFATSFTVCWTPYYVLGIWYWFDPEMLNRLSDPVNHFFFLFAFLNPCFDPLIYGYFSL
Procedure, shortened: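 HEK293 cells stably expressing human GnRHR were dye-loaded for 1 h at 37 C. Compound was added in agonist mode and fluorescence (Ex/Em 480/540) recorded kinetically for 3 min. Fifteen concentrations, triplicates.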

[3] = target: KiSS-1 receptor (Homo sapiens) (UniProt Q969F8); test: Human kisspeptin (KISS1R) small molecule agonists, calcium flux assay in KISS1R-HEK293 cells (AID 1920064; active = well fitted activation curve with a large enough effect in the repeat runs)
Sequence of KiSS-1 receptor (Homo sapiens) (Q969F8 whole entry, looked up): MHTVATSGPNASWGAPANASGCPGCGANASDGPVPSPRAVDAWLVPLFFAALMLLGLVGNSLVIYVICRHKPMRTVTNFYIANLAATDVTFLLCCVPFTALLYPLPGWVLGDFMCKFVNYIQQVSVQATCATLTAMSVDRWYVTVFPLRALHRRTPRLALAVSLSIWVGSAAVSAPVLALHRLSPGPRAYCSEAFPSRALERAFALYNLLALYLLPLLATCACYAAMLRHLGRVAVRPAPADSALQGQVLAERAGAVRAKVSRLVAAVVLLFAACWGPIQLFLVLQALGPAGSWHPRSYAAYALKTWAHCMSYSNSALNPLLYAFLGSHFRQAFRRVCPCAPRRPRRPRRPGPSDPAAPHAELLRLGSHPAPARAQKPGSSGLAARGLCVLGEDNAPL
Procedure, shortened: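 HEK293 cells stably expressing human KISS1R were loaded with calcium dye for 1 h at 37 C, then given compound; fluorescence (Ex/Em 480/540) was read kinetically for 3 min. Fifteen concentrations, triplicate.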

[4] = G protein-coupled receptor (GPCR) small molecule agonists, calcium flux assay: HEK293 wild type cell line counter screen (AID 1920065)
Procedure, shortened: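 Wild-type HEK293 cells plated 18 h, loaded with calcium dye 1 h at 37 C, then compounds added in agonist mode (ATP as positive control). Kinetic fluorescence Ex/Em 480/540 recorded 3 min at 1 sec intervals; 15 concentrations, triplicate.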

[5] = p53 small molecule agonists, cell-based qHTS assay with human liver microsomes (AID 1963577);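 note: p53 response element beta-lactamase reporter cells with liver microsomes plus NADPH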
Procedure, shortened: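 p53RE-bla cells; 5 h settle, 37 C/5% CO2; cpd + HLM 0.5 mg/mL + NADPH 0.5 mg/mL (final); 16 h 37 C; LiveBLAzer 2 h RT dark; fluorescence readout.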

[6] = p53 small molecule agonists, cell-based qHTS assay with rat liver microsomes (AID 1963578)
Procedure, shortened: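 Rat liver microsome activation: microsomes 0.5 mg/mL, NADPH 0.5 mg/mL final; p53RE-bla cells, 16 h 37 C; LiveBLAzer readout, 2 h RT dark.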

[7] = target: 5-hydroxytryptamine receptor 2A (Homo sapiens) (UniProt P28223); test: 5-hydroxytryptamine receptor 2A (HTR2A) small molecule antagonists, cell-based qHTS assay (AID 1963586); note: nearly all actives have a fitted effect of over 45% in size; note: potency is the fitted concentration of half-maximal effect
Sequence of 5-hydroxytryptamine receptor 2A (Homo sapiens) (P28223 whole entry, looked up): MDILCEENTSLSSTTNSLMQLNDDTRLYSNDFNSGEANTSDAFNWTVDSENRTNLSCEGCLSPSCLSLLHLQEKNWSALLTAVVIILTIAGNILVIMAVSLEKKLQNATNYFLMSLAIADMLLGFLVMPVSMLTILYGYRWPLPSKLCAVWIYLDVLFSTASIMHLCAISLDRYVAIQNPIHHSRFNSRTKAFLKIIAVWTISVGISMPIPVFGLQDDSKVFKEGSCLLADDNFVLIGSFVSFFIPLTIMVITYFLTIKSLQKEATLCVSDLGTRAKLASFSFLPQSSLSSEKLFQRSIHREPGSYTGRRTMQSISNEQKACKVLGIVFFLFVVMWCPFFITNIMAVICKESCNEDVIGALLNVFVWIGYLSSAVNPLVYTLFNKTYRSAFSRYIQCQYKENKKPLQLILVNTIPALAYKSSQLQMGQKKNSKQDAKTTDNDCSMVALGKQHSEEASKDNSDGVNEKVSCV
Procedure, shortened: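 Antagonist-mode intracellular calcium assay: DOI (4 nM) added after 5 min compound pre-incubation at room temperature to dye-loaded HTR2A-CHO cells. Fluorescence followed for 3 min, sampled every second.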

[8] = target: 5-hydroxytryptamine receptor 2A (Homo sapiens) (UniProt P28223); test: 5-hydroxytryptamine receptor 2A (HTR2A) small molecule agonists, cell-based qHTS assay (AID 1963587); note: nearly all actives have a fitted effect of over 30% in size
Procedure, shortened: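 HTR2A-CHO cells, plated 18 h at 37 C/5% CO2, dye-loaded 1 h at 37 C; compounds in DMSO added by pin tool (agonist mode). Intracellular calcium flux read as kinetic fluorescence on FDSS over 2 min at 1 s intervals.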

[9] = target: Muscarinic acetylcholine receptor M1 (Homo sapiens) (UniProt P11229); test: Cholinergic receptor muscarinic 1 (CHRM1) small molecule antagonists, cell-based qHTS assay (AID 1963588); note: nearly all actives have a fitted effect of over 40% in size
Sequence of Muscarinic acetylcholine receptor M1 (Homo sapiens) (P11229 whole entry, looked up): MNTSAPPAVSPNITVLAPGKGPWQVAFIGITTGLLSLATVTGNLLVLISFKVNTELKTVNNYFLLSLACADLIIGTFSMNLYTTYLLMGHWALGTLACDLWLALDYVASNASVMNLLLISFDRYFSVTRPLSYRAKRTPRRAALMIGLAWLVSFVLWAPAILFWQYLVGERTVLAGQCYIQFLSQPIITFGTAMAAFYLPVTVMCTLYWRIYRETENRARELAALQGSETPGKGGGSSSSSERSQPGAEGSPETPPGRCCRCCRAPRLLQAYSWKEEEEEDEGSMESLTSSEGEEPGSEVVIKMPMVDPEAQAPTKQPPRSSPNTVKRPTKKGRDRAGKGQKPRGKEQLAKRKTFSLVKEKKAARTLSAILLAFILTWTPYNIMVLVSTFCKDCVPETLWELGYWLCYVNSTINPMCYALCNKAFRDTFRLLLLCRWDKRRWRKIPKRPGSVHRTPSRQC
Procedure, shortened: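 CHRM1-CHO calcium-flux assay, antagonist mode. Cells were seeded 18 h, dye-loaded 1 h at 37 C and given compound for 5 min at RT, then acetylcholine was added at 50nM. FDSS fluorescence was read 3 min; 15 concentrations, three runs.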

[10] = target: Muscarinic acetylcholine receptor M1 (Homo sapiens) (UniProt P11229); test: Cholinergic receptor muscarinic 1 (CHRM1) small molecule agonists, cell-based qHTS assay (AID 1963589); note: nearly all actives have a fitted effect of over 35% in size
Procedure, shortened: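 CHO cells stably expressing human CHRM1 were loaded with calcium dye for 1 h at 37 C, then compound was added in agonist mode. Intracellular calcium fluorescence was followed kinetically at 1 s intervals. Fifteen concentrations were tested in three independent runs.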

[11] = target: Beta-2 adrenergic receptor (Homo sapiens) (UniProt P07550); test: Adrenergic beta2 receptor (ADRB2) small molecule antagonists, cell-based qHTS assay (AID 1963592); note: series mostly up to about 92 µM; nearly all actives have a fitted effect of over 50% in size
Sequence of Beta-2 adrenergic receptor (Homo sapiens) (P07550 whole entry, looked up): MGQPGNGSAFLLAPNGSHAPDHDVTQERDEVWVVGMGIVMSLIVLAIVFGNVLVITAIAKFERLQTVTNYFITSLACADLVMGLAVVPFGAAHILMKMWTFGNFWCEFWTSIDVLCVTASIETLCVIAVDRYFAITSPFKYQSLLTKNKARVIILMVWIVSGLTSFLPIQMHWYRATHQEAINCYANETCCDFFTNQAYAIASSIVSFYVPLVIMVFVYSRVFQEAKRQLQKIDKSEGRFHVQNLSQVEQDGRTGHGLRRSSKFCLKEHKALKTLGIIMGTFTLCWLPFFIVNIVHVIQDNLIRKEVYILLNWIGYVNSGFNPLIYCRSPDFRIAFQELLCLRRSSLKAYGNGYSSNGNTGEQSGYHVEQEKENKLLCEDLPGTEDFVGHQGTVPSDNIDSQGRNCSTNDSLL
Procedure, shortened: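 Cells (CHO, stable ADRB2 overexpression) incubated 18-20hr at 37C; compounds added from DMSO; agonist mix (1nM isoproterenol, 100uM IBMX, 25uM Ro-20-1724) added; 0.5hr RT; d2-cAMP and anti-cAMP-cryptate added; 1hr RT; 665/615 nm read.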

[12] = p53 small molecule agonists, cell-based qHTS assay (AID 1963582; active = well fitted activation curve with a large enough effect in the signal ratio in the repeat runs, not every such curve was filed as active; the % refers to the signal ratio)
Procedure, shortened: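 p53RE-bla reporter cells, compounds added in DMSO after 5 h plating, incubated 16 h at 37 C. Beta-lactamase read via 2 h room-temperature LiveBLAzer B/G FRET substrate, fluorescence intensity.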

[13] = target: D(2) dopamine receptor (Homo sapiens) (UniProt P14416); test: Dopamine D2 receptor (DRD2) small molecule agonists, cell-based qHTS assay (AID 1963594); note: nearly all actives have a fitted effect of over 35% in size
Sequence of D(2) dopamine receptor (Homo sapiens) (P14416 whole entry, looked up): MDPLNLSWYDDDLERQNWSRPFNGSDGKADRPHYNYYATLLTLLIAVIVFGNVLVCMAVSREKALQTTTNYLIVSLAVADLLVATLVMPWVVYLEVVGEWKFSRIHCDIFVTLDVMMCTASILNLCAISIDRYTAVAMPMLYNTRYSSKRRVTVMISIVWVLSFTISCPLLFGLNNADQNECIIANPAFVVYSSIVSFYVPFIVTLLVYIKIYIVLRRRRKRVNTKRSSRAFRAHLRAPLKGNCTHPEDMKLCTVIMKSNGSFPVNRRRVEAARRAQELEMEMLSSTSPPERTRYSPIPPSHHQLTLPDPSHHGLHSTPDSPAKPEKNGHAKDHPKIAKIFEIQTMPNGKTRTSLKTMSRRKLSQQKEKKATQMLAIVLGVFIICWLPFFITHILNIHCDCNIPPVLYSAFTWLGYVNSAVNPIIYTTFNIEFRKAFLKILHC
Procedure, shortened: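 HEK293 cells stably expressing DRD2 were cultured 24 h at 37 C, then given Ro20-1724 (0.1 mM final) and compounds for 10 min at room temperature. NKH477 (200nM) was then added for 30 min. cAMP was read by HTRF.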

[14] = p53 small molecule agonists, cell-based qHTS assay with human liver microsomes: qHTS cell viability counter screen (AID 1963579); note: nearly all actives have a fitted effect of over 45% in size
Procedure, shortened: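 Luminescent CellTiter-Glo read-out, 30 min at room temperature, gauged cytotoxicity in p53RE-bla cells exposed 16 h at 37 C to DMSO-dissolved compounds with metabolic activation by human liver microsomes and NADPH, each 0.5 mg/mL final.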

[15] = p53 small molecule agonists, cell-based qHTS assay with rat liver microsomes: qHTS cell viability counter screen (AID 1963580); note: nearly all actives have a fitted effect of over 45% in size
Procedure, shortened: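 p53RE-bla HCT-116 cells (4,000/well) rested 5 h at 37 C, then given Tox21 compounds in DMSO with rat liver microsomes (0.5 mg/mL final) plus NADPH (0.5 mg/mL final) for 16 h at 37 C. Viability read by CellTiter-Glo luminescence after 30 min at room temperature.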

[16] = p53 small molecule agonists, cell-based qHTS assay: qHTS cell viability counter screen (AID 1963581); note: nearly all actives have a fitted effect of over 45% in size; note: potency is the fitted concentration of half-maximal effect
Procedure, shortened: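 p53RE-bla HCT-116 cells, compounds added 5 h after plating and incubated 16 h at 37 C. Cytotoxicity measured in the same wells as intracellular ATP by CellTiter-Glo luminescence after 30 min at room temperature.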

[17] = cAMP Responsive Elements (CRE) small molecule agonists, cell-based qHTS assay (AID 1963590)
Procedure, shortened: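 CRE-bla HEK 293T cells, 2,000/well in DMEM with 10% dialyzed FBS and 25 mM HEPES, pre-incubated 18 h at 37 C, then exposed to compound 3 h at 37 C. Beta-lactamase reporter read with LiveBLAzer B/G FRET substrate after 2 h at room temperature.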

[18] = cAMP Responsive Elements (CRE) small molecule antagonists, cell-based qHTS assay (AID 1963591; active = well fitted inhibition curve with a large enough effect in the signal ratio in the repeat runs, not every such curve was filed as active; the % refers to the signal ratio)
Procedure, shortened: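 CRE-bla HEK293T cells plated 18 h, then given compound plus NKH477 at 0.25 uM final for 3 h at 37C. Beta-lactamase reporter read with LiveBLAzer B/G FRET substrate after 2 h at room temperature.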

[19] = target: Beta-2 adrenergic receptor (Homo sapiens) (UniProt P07550); test: Adrenergic beta2 receptor (ADRB2) small molecule agonists, cell-based qHTS assay (AID 1963593);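 note: CHO cells stably overexpressing human ADRB2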
Procedure, shortened: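 CHO cells stably over-expressing ADRB2 were plated overnight at 37C, then dosed with compounds plus a stimulation mix containing 100uM IBMX and 25uM Ro-20-1724 for 0.5hr at room temperature. cAMP was measured by HTRF competition, 1hr.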

[20] = target: D(2) dopamine receptor (Homo sapiens) (UniProt P14416); test: Dopamine D2 receptor (DRD2) small molecule antagonists, cell-based qHTS assay (AID 1963595; active = well fitted inhibition curve with a large enough effect in the signal ratio in the repeat runs, with a control signal flat; the % refers to the signal ratio)
Procedure, shortened: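 Human DRD2 antagonist qHTS measuring cAMP by HTRF. The cells are exposed to compound for 10 min, then to NKH477 (200 nM) and quinpirole (12 nM) for 30 min at RT, with Ro20-1724 (0.1 mM) present throughout.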

Measured: Potency

CCc1nn(C)c(C(=O)NCc2ccc(C(C)(C)C)cc2)c1Cl
inactive: [1] | [2] | [3] | [4] | [5] | [6] | [7] | [8] | [9] | [10] | [11]

CC(C)C1CCC(Cc2ccc(Cl)cc2)C1(O)Cn1cncn1 (centres undefined)
inactive: [1] | [2] | [3] | [4] | [5] | [6] | [12] | [10] | [13]
active: [7] 37.1 µM

COC1CC(=C(c2cccs2)c2cccs2)C[N+](C)(C)C1 (centres undefined)
not listed: [6] | [9] | [13] | [20]
inactive: all other assays above

ClC(Cl)=C(c1ccc(Cl)cc1)c1ccccc1Cl
not listed: [5] | [7] | [12] | [15] | [17] | [19] | [20]
inactive: all other assays above

O=S1OC[C@@H]2[C@H](CO1)[C@]1(Cl)C(Cl)=C(Cl)[C@@]2(Cl)C1(Cl)Cl (some centres undefined)
active: [1] 24.3 µM
not listed: [12] | [14] | [17] | [18] | [19] | [20]
inactive: all other assays above

CSC(=O)c1c(C(F)F)nc(C(F)(F)F)c(C(=O)SC)c1CC(C)C
active: [1] 24.2 µM
not listed: [5] | [7] | [9] | [12] | [17] | [19]
inactive: all other assays above

Oc1ccc(Cl)c(Cl)c1Cl
not listed: [9] | [15] | [16] | [17] | [19]
inactive: all other assays above

O=C(c1ccccc1)C(Cl)Cl
active: [1] 27.3 µM
not listed: [12] | [15] | [18] | [19]
inactive: all other assays above

C[C@]12CC[C@H](O)C[C@H]1CC[C@@H]1[C@@H]2C[C@@H](O)[C@]2(C)[C@@H](C3=CC(=O)OC3)CC[C@]12O
active: [1] 3.44 µM | [16] 1.82 µM
not listed: [11] | [12] | [14] | [15] | [17] | [18] | [19]
inactive: all other assays above

NNCCO
not listed: [5] | [6] | [11] | [12]
inactive: all other assays above

CCOP(=O)(Sc1ccccc1)Sc1ccccc1
active: [1] 61.1 µM
not listed: [5] | [6] | [12]
inactive: all other assays above

CN(C)C1CCCCC1
not listed: [5] | [6] | [12] | [19]
inactive: all other assays above

CCCCN(CCCC)C(=S)S
active: [1] 68.6 µM
not listed: [5] | [6] | [12] | [13] | [17] | [18] | [19]
inactive: all other assays above
